Bioassay records (PubChem BioAssay)
Rows were chosen to be rich in hits. Some 3.7% of all compounds tested hit in one or more screens of this group.
Tau fibril FP: inhibitors of human tau fibril formation; P10636; K18 P301L tau heparin fibrillization, Alexa594 FP, 6 h; Potency, µM (series often up to 57.7 µM), most hits filed as inhibitors; hit rate 0.39% among 280,000; AID 1468; also: nearly all actives have a fitted effect of over 55% in size
Target sequence (P10636 561-689 P618L limits assumed): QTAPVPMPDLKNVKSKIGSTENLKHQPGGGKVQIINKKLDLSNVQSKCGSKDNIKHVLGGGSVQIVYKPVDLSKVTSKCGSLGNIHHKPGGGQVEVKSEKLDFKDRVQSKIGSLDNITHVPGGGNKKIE
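Quantitative HTS format: compounds meet 15 uM recombinant K18 P301L tau and Alexa 594-tau tracer in 100 mM sodium acetate pH 7; 20 uM heparin triggers fibrillization at 37 C over 6 hr; FP gives the signal.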
Tau fluor counter: counter-screen for tau fibril formation inhibitors; tau K18 P301L Alexa594 fluorescence, heparin fibrillization; Potency, µM (highest dose often 57.7 µM); hit rate 0.93% among 280,000; AID 1463; also: nearly all actives have a fitted effect of over 55% in size
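Human K18 P301L tau (15 uM unlabeled plus 0.24 uM Alexa 594-labeled, final) in 100 mM sodium acetate pH 7 was mixed with compound and 20 uM heparin and incubated 6 hr at 37 C.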
HttQ103 aggreg: inhibitors of mutant huntingtin aggregate formation in PC12 cells; PC12 HttQ103-GFP aggregates, Acumen cytometry, 40 h; Potency, µM (series often up to 46.1 µM), actives largely listed as inhibitors; hit rate 1.1% among 220,000; also: nearly all actives have a fitted effect of over 60% in size
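Quantitative HTS on tebufenozide-induced (100 nM) PC12 cells stably expressing polyQ103 Huntingtin exon 1–GFP. Reduction of bright GFP aggregates, detected by laser scanning cytometry after lysis, identified actives across the titration.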
HTT cytoprotect: cytoprotection in Huntington HTT-Q103 PC12 cell model; hit rate 0.14% among 230,000; AID 1471; PC12 HTT-Q103 induced, cytoprotection, ATP luminescence, 40 h; Potency, µM (titrated, usually from 56.4 µM), actives largely listed as activators; also: nearly all actives have a fitted effect of over 45% in size
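ATP quantification (ATPlite) reports survival of PC12 cells in which tebufenozide, 100 nM final, switches on Htt exon 1 with 103 glutamines linked to GFP; compounds are titrated.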
Tau fibril ThT: tau fibrillization inhibition (ThT binding). P10636. Potency, µM (titrated, usually from 57.4 µM), usual class: inhibitors. recombinant tau K18 P301L, heparin-induced fibrillization, ThT fluorescence. hit rate 2.1% among 270,000; also: nearly all actives have a fitted effect of over 55% in size
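ThT emission at 510 nm, taken 1 hr after adding 30 uM dye, quantifies aggregates formed when 20 uM heparin acts on human tau K18 P301L for 6 hr at 37 C.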
A number is an active result; n = inactive; u = inconclusive; x = no result given; ! = not active in a repeat; [ ] = remark or other dose. Calls follow the shape of the dose curve; as a rule, active = well fitted curve in the direction sought with a large enough effect; inconclusive = small, poorly fitted or top-dose-only effect, or another doubt; inactive = no such curve, though single readings can be large; an effect the other way counts as inactive or inconclusive.

SMILES | Tau fibril FP | Tau fluor counter | HttQ103 aggreg | HTT cytoprotect | Tau fibril ThT
C/C=C/C=C/C(=O)[C@@H]1[C@@H]([C@]2(C)OC(=O)C(C)=C2O)[C@H]2/C(=C(O)/C=C/C=C/C)C(=O)[C@]1(C)C(=O)C2(C)O (stereo not given in full) | u | n | n[9.22 µM] | n[10 µM] | 14µM
CCOc1cc(/C=N\Nc2nc(-c3ccc(C)cc3)c(NC(C)=O)s2)ccc1O | n | u | n[9.22 µM] | n[10 µM] | 20µM
N/C(=N\OC(=O)COc1ccccc1)c1cccnc1 | n | n | n | n | u
COc1ccc2cc3c(N)nn(C(=O)Cc4c[nH]c5ccccc45)c3nc2c1 | n | 20µM[quencher] | 3.2µM | n[10 µM] | x
Cc1ccc(N=Cc2cccc(O)c2O)c(C)c1 | 8.91µM | u | n | n | 3.16µM
CN(C)C=O | x | x | x | n | x
Clc1ccc(Nc2ncnc3c2cnn3-c2ccccc2)cc1 | u | u | 3.5µM | n | u
c1ccc2c(c1)Cc1cc3cc4c(cc3nc1-2)OCO4 | n | u | x | n | 3.16µM
CCOc1ccccc1C1CC(=O)NC2=C1C(=O)CC(C)(C)C2 (stereo not given) | n | n | 35.5µM | n | n
O=C(CC1Sc2ccc(C(F)(F)F)cc2NC1=O)Nc1ccc(Cl)c(C(F)(F)F)c1 (stereo not given) | 11µM | u | x | x | n
Cc1ccc(-n2c(=O)c3ccc(C(=O)NCc4ccccc4Cl)cc3n(CC(=O)Nc3cccc(F)c3)c2=O)cc1 | 16µM | u | x | x | n
CC1(OC(=O)CCc2ccccc2)C(=O)C=C2C=C3CCCN3C=C2C1=O (stereo not given) | u | n[11.6 µM] | n[9.22 µM] | n[10 µM] | 3.5µM
O=C(NNC(=S)NC1CCCCC1)c1cccs1 | n | n | n | n[10 µM] | n
Cn1c(C(C#N)C(=O)c2sc3ccccc3c2Cl)nc2ccccc21 (stereo not given) | u | n | n | n | n
NS(=O)(=O)c1cc(C(=O)N=Nc2c(O)[nH]c3ccccc23)ccc1Cl | n | n | n[9.22 µM] | n[10 µM] | 14µM
S=c1[nH]nc(-c2cc3c(s2)-c2ccccc2CC3)o1 | n | u | n | n[10 µM] | 13µM
O=C(CCCN1C(=O)/C(=C/c2ccccc2Cl)SC1=S)NNC(=O)c1ccc(Cl)cc1 | n | n | n[9.22 µM] | n[10 µM] | n
O=[N+]([O-])c1ccccc1-c1ccc(C(=S)N2CCCCC2)o1 | n | u | n[9.22 µM] | n[10 µM] | u
O=[N+]([O-])c1ccc(Nc2nc(N/N=C\c3ccc4c(c3)OCO4)nc(N3CCCCC3)n2)cc1 | n | u | u | n | 32µM
COC(=O)C1=C(C(=O)OC)[C@@H]2Nc3ccccc3[C@@]23C[C@@H](C(=O)OC)N(S(=O)(=O)c2cccs2)C3=N1 | n[11.6 µM] | n[11.6 µM] | x | n[10 µM] | n[11.5 µM]
CCOc1cc(CNc2ccc3c(c2)CCC3)ccc1O | n | n | n | n | n
COc1ccc(C(=O)Oc2ccc(C(c3c(C)[nH][nH]c3=O)c3c(C)[nH][nH]c3=O)cc2)cc1 | n | n | x | x | u
N#CC1=C(N)SC(N)=C(C#N)C1c1ccc([N+](=O)[O-])cc1 | n | u | n | n[10 µM] | 20µM
CN(C)c1ccc(CNC(=O)Cc2ccc(NC(=O)N3CCCCc4ccccc43)cc2)cc1 | n | n | x | x | n
Nc1ccccc1C(=O)NNc1c2ccccc2nc2ccccc12 | n | 13µM[quencher] | n[9.22 µM] | n[10 µM] | 5.6µM
SMILES | Tau fibril FP | Tau fluor counter | HttQ103 aggreg | HTT cytoprotect | Tau fibril ThT
COc1ccccc1NC(=S)N=Nc1c(O)[nH]c2ccc(Br)cc12 | n | u | n[9.22 µM] | n[10 µM] | u
O=C(C1=C[C@@H]2[C@H]3C(=O)N(c4ccc(Cl)cc4)C(=O)[C@H]3[C@@H](C(=O)c3ccc(Cl)cc3)N2C=C1)c1ccccc1 | n | u | u | n[10 µM] | 14µM
CCOc1ccc(S(=O)(=O)N(C(=O)c2ccco2)c2cc3sc(=O)oc3c3ccccc23)cc1 | 28µM | n | n | 0.89µM | 14µM
CC(=O)[C@H]([C@@H](c1ccccc1)N1CCOCC1)N1CCOCC1 | x | x | x | n[10 µM] | x
COc1cccc(CNC(=O)Cc2ccc(NC(=O)N3CCSc4ncccc43)cc2)c1OC | n | n | x | x | n
Clc1ccccc1CNCCCSc1nnnn1-c1ccccc1 | n | n | x | x | n
O=C1c2ccccc2C(O)(O)[C@@]1(O)[C@]1(O)C(=O)c2ccccc2C1(O)O | x | x | x | n[10 µM] | x
Cc1cccc(NC(=O)c2c(NC(=O)c3ccccc3)sc3c2CCCC3)c1 | u | u | x | x | 10µM
Cc1ccc(-n2c(SCC(=O)NCC3CCCO3)nnc2-c2ccoc2C)cc1 (stereo not given) | n | n | n | n | n
CC1=NN(c2ccccc2)C(=O)C1N=Nc1ccccc1 (stereo not given) | n | n | n | x | u
COc1cccc(-c2nnc(NC(=O)c3ccc(S(=O)(=O)N4CCOCC4)cc3)o2)c1 | n | n | 10µM | n | n
